From the supplement of paper PMC10127200
Structures can show the parent of a compound that is named as a salt.

How the values were obtained:
Assay in all cases: Euclidean distance of Cell Painting phenotypic profile (signed KS, 77 features) to DMSO centroid (dimensionless distance); 5 or 10 uM (library dependent); higher = stronger phenotypic change vs DMSO (phenoactivity)
Details in all cases: 48 h
786-O = test system: 786-O
Procedure, shortened: (§1)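 Stained cells were imaged confocally at 20X with 9 fields per well, after 48 h of exposure to library compounds at 10 or 5 uM (set by library; 0.1% DMSO final). The cells were five cancer lines and a healthy fibroblast line. From the images, Harmony extracted 77 features, each expressed as a signed Kolmogorov-Smirnov statistic relative to same-plate vehicle wells. Phenoactivity is measured as Euclidean distance to the median vehicle profile, using plate-position-corrected, correlation-weighted profiles averaged across replicates at the top dose.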

A549 = test system: A549
Procedure, shortened: as §1

DU145 = test system: DU145
Procedure, shortened: as §1

FB = test system: FB
Procedure, shortened: as §1

HEPG2 = test system: HEPG2
Procedure, shortened: as §1

OVCAR4 = test system: OVCAR4
Procedure, shortened: as §1

Structure (SMILES) | Euclidean distance (786-O) | Euclidean distance (A549) | Euclidean distance (DU145) | Euclidean distance (FB) | Euclidean distance (HEPG2) | Euclidean distance (OVCAR4)
C/C=C1\[C@H]2C=C(C)C[C@]1(N)c1ccc(=O)[nH]c1C2 [(-)-Huperzine A (HupA)] | 1.09 | 0.676 | 0.79 | 0.881 | 0.528 | 1.07
O=C(NC1CCOCC1)c1ccc(-c2cc(-c3c[nH]nc3-c3ccccn3)ccn2)cc1 | 1.22 | 0.965 | 0.674 | 1.3 | 1.01 | 0.73
O=C(CCCCCCNC(=O)c1cnc(N(c2ccccc2)c2ccccc2)nc1)NO [Ricolinostat (ACY-1215)] | 1.87 | 1.63 | 1.29 | 3.31 | 2.26 | 2.18
C[C@@H]1CCO[C@H]2Cn3cc(C(=O)NCc4ccc(F)cc4F)c(=O)c(O)c3C(=O)N12 [Dolutegravir Sodium] | 0.603 | 0.757 | 0.904 | 0.594 | 0.621 | 0.881
Cc1cc(Nc2cc(N3CCN(C)CC3)nc(Sc3ccc(NC(=O)C4CC4)cc3)n2)n[nH]1 [VX-680 (Tozasertib. MK-0457)] | 2.67 | 3.95 | 3.26 | 3.01 | 1.92 | 2.98
C[C@@H](Nc1cc(F)cc(F)c1)c1cc(C(=O)N(C)C)cc2c(=O)cc(N3CCOCC3)oc12 | 2.04 | 1.94 | 1.72 | 2.79 | 0.984 | 2.9
Cn1cc(-c2ccc3nnc(Sc4ccc5ncccc5c4)n3n2)cn1 | 1.56 | 2.02 | 1.64 | 0.87 | 0.766 | 0.987
CCNC(=O)[C@H]1O[C@@H](n2cnc3c(N)nc(NCCc4ccc(CCC(=O)O)cc4)nc32)[C@H](O)[C@@H]1O | 0.618 | 0.662 | 0.916 | 0.846 | 0.636 | 0.752
CC#CCn1c(N2CCC[C@@H](N)C2)nc2c1c(=O)n(Cc1nc(C)c3ccccc3n1)c(=O)n2C [Linagliptin] | 0.904 | 0.984 | 0.641 | 1.4 | 0.628 | 0.529
NC[C@H]1O[C@H](O[C@H]2[C@H](O[C@@H]3O[C@H](CO)[C@@H](O)[C@H]3O)[C@@H](O)[C@H](N)C[C@@H]2N)[C@H](N)[C@@H](O)[C@@H]1O [Ribostamycin Sulfate] | 1.45 | 1.17 | 1.23 | 0.806 | 0.615 | 1.22
CNC(=C[N+](=O)[O-])NCCSCc1ccc(CN(C)C)o1 [Ranitidine] | 0.881 | 0.596 | 0.696 | 0.903 | 1.02 | 0.83
Oc1cc(O)c2c(c1)OC(c1ccc(O)c(O)c1)C(O)C2 (single isomer, unassigned; (+)) [(+)-Catechin] | 0.785 | 0.904 | 0.506 | 0.842 | 0.247 | 0.849
COc1ccc2cc1Oc1ccc(cc1)C[C@H]1c3c(cc4c(c3Oc3cc5c(cc3OC)CCN(C)[C@@H]5C2)OCO4)CCN1C [Cepharanthine] | 4.22 | 4.24 | 3.62 | 4.8 | 3.63 | 3.87
CC(C)N(CCCCOCC(=O)NS(C)(=O)=O)c1cnc(-c2ccccc2)c(-c2ccccc2)n1 [Selexipag] | 0.931 | 1.04 | 0.729 | 1.31 | 0.663 | 1.65
O=C(Nc1ncc([N+](=O)[O-])s1)c1ccccc1O [Tizoxanide] | 2.03 | 1.85 | 2.61 | 2.81 | 2.81 | 1.81
CCN(Cc1ccncc1)C(=O)C(CO)c1ccccc1 (stereo not given) [Tropicamide] | 1.11 | 1.27 | 1.8 | 1.01 | 0.684 | 1.3
CC[C@H]1OC(=O)[C@H](C)[C@@H](O[C@H]2C[C@@](C)(OC)[C@@H](O)[C@H](C)O2)[C@H](C)[C@@H](O[C@@H]2O[C@H](C)C[C@H](N(C)C)[C@H]2O)[C@](C)(O)C[C@@H](C)C(=O)[C@H](C)[C@@H](O)[C@]1(C)O [Erythromycin thiocyanate] | 1.01 | 1.44 | 0.991 | 1.53 | 0.812 | 1.95
Cc1cc2c(F)c(Oc3ncnn4cc(OC[C@@H](C)O)c(C)c34)ccc2[nH]1 | 2.22 | 1.25 | 1.36 | 1.71 | 1.24 | 1.6
N#CC[C@H](C1CCCC1)n1cc(-c2ncnc3[nH]ccc23)cn1 | 2.03 | 1.27 | 1.36 | 1.23 | 0.819 | 0.709
CCc1cc(Nc2nccc(-c3c(-c4ccc(OC)c(C(=O)Nc5c(F)cccc5F)c4)nc4ccccn34)n2)c(OC)cc1N1CCC(N2CCN(S(C)(=O)=O)CC2)CC1 | 1.24 | 1.6 | 1.12 | 0.954 | 1.11 | 1.26
O=C1NC(=O)C(=Cc2ccc(-c3ccc(F)cc3)o2)S1 (stereo in doubt) | 1.04 | 0.938 | 1.43 | 1.29 | 0.808 | 1.33
O=C(O)C(Cc1ccccc1[N+](=O)[O-])=NNc1nc(-c2ccc(Cl)c(Cl)c2)cs1 (mixture of isomers) | 0.716 | 1.16 | 0.992 | 2.32 | 0.514 | 0.642
O=C1OC2(c3ccc(O)cc3Oc3cc(O)ccc32)c2ccccc21 [Fluorescein] | 0.775 | 0.447 | 0.83 | 0.881 | 1.12 | 1.27
N#CSc1cc(SC#N)c(N)nc1N | 0.526 | 2.18 | 0.906 | 1.25 | 1.27 | 1.14
O=C(NC(Cc1cc(=O)[nH]c2ccccc12)C(=O)O)c1ccc(Cl)cc1 (stereo not given) [Rebamipide] | 1.17 | 1.17 | 1.29 | 0.77 | 1.97 | 1.06
